Inconclusive results are not listed. Active and inactive are the calls of the source. Calls come from the whole dose curve; as a rule, active = well fitted inhibition curve with a large enough effect; inconclusive = small, poorly fitted or top-dose-only effect; inactive = no such curve, though single readings can be large or run the other way.
target: Cytochrome P450 3A4 (Homo sapiens) (UniProt P08684); assay: qHTS Assay for Inhibitors and Substrates of Cytochrome P450 3A4 (AID 884); settings: recombinant CYP3A4, Luciferin-PPXE luminescence; series mostly up to 57.1 µM; note: nearly all actives have a fitted effect of over 50% in size
Method in brief: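 20 nM human CYP3A4 with 25 uM Luciferin-PPXE (at KM) in 200 mM KPO4, preincubated 10 min with compound; NADPH regeneration started a 60 min RT reaction. Luciferin detected by luminescence, normalized to 57 uM ketoconazole as full inhibition.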
Potency is the fitted concentration of half-maximal effect.

Cytochrome P450 3A4 (Homo sapiens), sequence (P08684 whole entry, looked up): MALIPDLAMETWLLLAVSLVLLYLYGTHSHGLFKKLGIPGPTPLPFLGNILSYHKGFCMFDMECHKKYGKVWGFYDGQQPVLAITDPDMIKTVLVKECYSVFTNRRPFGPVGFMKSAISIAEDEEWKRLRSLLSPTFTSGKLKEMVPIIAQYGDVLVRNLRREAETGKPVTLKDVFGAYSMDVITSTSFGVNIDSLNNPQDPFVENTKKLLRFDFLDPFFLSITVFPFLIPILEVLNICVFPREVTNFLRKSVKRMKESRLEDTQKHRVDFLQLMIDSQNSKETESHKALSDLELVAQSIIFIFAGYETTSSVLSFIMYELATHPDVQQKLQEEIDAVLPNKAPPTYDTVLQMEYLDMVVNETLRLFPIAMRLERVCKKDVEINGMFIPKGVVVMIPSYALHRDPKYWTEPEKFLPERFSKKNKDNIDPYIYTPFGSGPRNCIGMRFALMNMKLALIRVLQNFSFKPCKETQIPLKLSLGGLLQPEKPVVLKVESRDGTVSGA

Potency, active:
CCCCCCN(C(=O)CCCCCN1C(=O)NC(C2CCCCC2)C(C(=O)OCc2ccccc2)=C1C)C(C(=O)NCCCC)c1ccc(OCC(=O)OC)c(C(=O)OC)c1 (stereo not given) 3.16 µM
COC(=O)c1ccc(C(/C=C/[C@@H](C)C(=O)NCCc2c[nH]c3ccccc23)NC(=O)OCc2ccccc2)cc1 (stereo not given in full) 3.16 µM
CN(C)C(=O)[C@H]1C[C@@H]1[C@H](NC(=O)OCc1ccccc1)c1ccccc1 7.94 µM
COC(=O)c1ccc(C(/C=C/[C@@H](C)C(=O)NCc2ccccc2)NC(=O)OCc2ccccc2)cc1 (stereo not given in full) 5.01 µM
CCCCCCN(C(=O)CCCCCN1C(=O)NC(c2ccc(-c3ccccc3)cc2)C(C(=O)OCc2ccccc2)=C1C)C(C)C(=O)NCCCC (stereo not given) 3.16 µM
CNC(=O)[C@@]1(Cc2ccccc2)C=C[C@@H](C)N1C(=O)OC 12.6 µM
COC(=O)c1ccc(C(NC(=O)OCc2ccccc2)/C(=C/[C@@H](C)C(=O)NCc2ccc(-c3ccccc3)cc2)c2cccnc2)cc1 (stereo not given in full) 0.794 µM
CNC(=O)[C@]1(C)C[C@H]1[C@H](NC(=O)[C@]1(C)C[C@H]1[C@H](NC(=O)[C@]1(C)C[C@H]1[C@H](NC(=O)[C@]1(C)C[C@H]1[C@H](NC(=O)OCc1ccccc1)c1ccccc1)c1ccccc1)c1ccccc1)c1ccccc1 12.6 µM
COC(=O)c1ccc(C(NC(=O)OCc2ccccc2)/C(=C/[C@@H](C)C(=O)NCc2ccc(OC)c(OC)c2)c2cccnc2)cc1 (stereo not given in full) 3.16 µM
C=C(N(C)C)[C@]1(C)C[C@H]1[C@H](NC(=O)CNC(=O)OCc1ccccc1)c1ccccc1 7.94 µM
COC(=O)c1ccc(C(NC(=O)OCc2ccccc2)/C(F)=C/[C@@H](C)C(=O)N(C)Cc2cccnc2)cc1 (stereo not given in full) 2 µM
CCCCCCN(C(=O)CCCCCN1C(=O)NC(c2ccc(-c3ccccc3)cc2)C(C(=O)OCc2ccccc2)=C1C)C(C(=O)NCCCC)c1ccc(O)c(C(=O)OC)c1 (stereo not given) 10 µM
COC(=O)c1ccc(C(/C=C/[C@@H](C)C(=O)NCCN2CCCC2)NC(=O)OCc2ccccc2)cc1 (stereo not given in full) 10 µM
COC(=O)c1ccc(C(/C=C/[C@@H](C)C(=O)NCc2cc(C)n(C)n2)NC(=O)OCc2ccccc2)cc1 (stereo not given in full) 2 µM
COCCNC(=O)[C@@]1(C)C=C[C@@H](Cc2ccccc2)N1C(=O)c1ccccc1 7.94 µM
COC(=O)c1ccc(C(NC(=O)OCc2ccccc2)/C(=C/[C@@H](C)C(=O)NC2CCCCC2)c2cccnc2)cc1 (stereo not given in full) 1.26 µM
C[C@]1(C(=O)NCCc2c[nH]c3ccccc23)C=C[C@@H](Cc2ccccc2)N1C(=O)c1ccccc1 1.58 µM
C[C@@H]1C=C[C@](Cc2ccccc2)(C(=O)NCCN2CCOCC2)N1C(=O)c1ccccc1 5.01 µM
CC(C)NC(=O)[C@@H]1C[C@@]1(C)[C@@H](NC(=O)OCc1ccccc1)c1ccccc1 10 µM
COC(=O)[C@H](Cc1ccccc1)NC(=O)[C@]1(C)C[C@H]1[C@H](NC(=O)OCc1ccccc1)c1ccccc1 2 µM
COC(=O)[C@H](Cc1ccccc1)NC(=O)[C@H]1C[C@@H]1[C@H](NC(=O)OCc1ccccc1)c1ccccc1 7.94 µM
CC(=O)N1C2(C=CC1(C)C(=O)NCc1cc(F)cc(C(F)(F)F)c1)CCCCC2 (stereo not given) 10 µM
CC1(C(=O)NCCCNc2ncc(C(F)(F)F)cc2Cl)C=CC2(CCCCC2)N1C(=O)c1ccccc1 (stereo not given) 7.94 µM
CN(C)c1ccc(CNC(=O)C2(C)C=CCN2C(=O)c2ccccc2)cc1 (stereo not given) 10 µM
CC1(C(=O)NCCc2c[nH]c3ccccc23)C=CCN1C(=O)c1ccccc1 (stereo not given) 10 µM
COC(=O)c1ccc(C(NC(=O)OCc2ccccc2)/C(=C/[C@@H](C)C(=O)NCc2cccnc2)c2cccnc2)cc1 (stereo not given in full) 1 µM
CC1(C(=O)NCC2CC2)C=CC2(CCCCC2)N1C(=O)c1ccccc1 (stereo not given) 7.94 µM
CCCCNC(=O)C(c1ccc(OCC(=O)OC)c(C(=O)OC)c1)N(CCc1ccccc1)C(=O)CCCCCN1C(=O)NC(c2ccc(-c3ccccc3)cc2)C(C(=O)OCc2ccccc2)=C1C (stereo not given) 5.01 µM
COC(=O)[C@H](Cc1ccccc1)NC(=O)[C@@]1(C)C[C@@H]1[C@@H](NC(=O)OCc1ccccc1)c1ccccc1 2 µM
COC(=O)c1ccc(C(NC(=O)OCc2ccccc2)/C(F)=C/[C@@H](C)C(=O)NCCN2CCOCC2)cc1 (stereo not given in full) 3.98 µM
CC(=O)N1CC=CC1(C)C(=O)NCc1cc(F)cc(C(F)(F)F)c1 (stereo not given) 15.8 µM
CCCCNC(=O)C(c1ccc(OCC(=O)OC)c(C(=O)OC)c1)N(Cc1ccccc1)C(=O)CCCCCN1C(=O)NC(c2ccc(-c3ccccc3)cc2)C(C(=O)OCc2ccccc2)=C1C (stereo not given) 5.01 µM
COC(=O)c1ccc(C(NC(=O)OCc2ccccc2)/C(F)=C/[C@@H](C)C(=O)NCCO)cc1 (stereo not given in full) 15.8 µM
COC(=O)c1ccc(C(NC(=O)OCc2ccccc2)/C(=C/[C@@H](C)C(=O)NCc2nc3ccccc3n2C)c2cccnc2)cc1 (stereo not given in full) 2 µM
Cc1ccc(CNC(=O)C2(CC(C)C)C=CCN2C(=O)c2ccccc2)o1 (stereo not given) 15.8 µM
C[C@@H]1C=C[C@](Cc2ccccc2)(C(=O)NCCc2c[nH]c3ccccc23)N1C(=O)c1ccccc1 2.51 µM
CCCCCCN(C(=O)CCCCCN1C(=O)NC(c2ccc(C(C)(C)C)cc2)C(C(=O)OCc2ccccc2)=C1C)C(C(=O)NCCCC)c1ccc(OCC(=O)OC)c(C(=O)OC)c1 (stereo not given) 1.26 µM
CCCCCCN(C(=O)CCCCCN1C(=O)NC(c2ccc3ccccc3c2)C(C(=O)OCc2ccccc2)=C1C)C(C(=O)NCCCC)c1ccc(OCC(=O)OC)c(C(=O)OC)c1 (stereo not given) 2.51 µM
COC(=O)c1ccc(C(NC(=O)OCc2ccccc2)/C(C)=C/[C@@H](C)C(=O)NCc2cc(F)cc(F)c2)cc1 (stereo not given in full) 3.16 µM
COC(=O)c1ccc(C(NC(=O)OCc2ccccc2)/C(C)=C/[C@@H](C)C(=O)N2CCN(C)CC2)cc1 (stereo not given in full) 1.26 µM

From PubChem BioAssay (NCATS)
